Bioassay records (PubChem BioAssay)
Shown are actives, neighbours in structure and some others; about 1.4% of the full set was active somewhere.
A3G deaminase: APOBEC3G (human) deaminase inhibition; Q9HC16; recombinant A3G, ssDNA deamination FAM/TAMRA fluorescence; inhibition, % at 20 µM; hit rate 0.28% among 330,000; AID 493012;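 active = inhibition of at least 40% at 20 µM, with no more than 30% in the related APOBEC3A deaminase screen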;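 note: plate controls were DMSO wells with A3G for no effect and wells lacking A3G enzyme for full effect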
APOBEC3A inh: inhibitors of human APOBEC3A DNA deaminase; inhibition, % at 20 µM; hit rate 0.41% among 330,000; AID 493011; recombinant A3A, FAM/TAMRA ssDNA deamination fluorescence; P31941;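 active = at least 40% inhibition at 20 µM here, with at most 30% in a related deaminase screen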;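 note: plate controls were A3A with DMSO for no effect and wells lacking A3A enzyme for full effect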
HDAC3 inhib: human HDAC3 inhibition. AID 2718. hit rate 0.15% among 320,000. inhibition, % at 8.3 µM. recombinant HDAC3, fluorogenic peptide/trypsin coupled, fluorescence. O15379; in the data active = inhibition above about 26%, passing the limit was not always enough; inconclusive = no clear call, values can overlap the other calls
LANA-H2B inh: blocks KSHV LANA binding to histone H2A/H2B | cell-free LANA-H2A/H2B peptide, fluorescence polarization | inhibition, % (concentration not given with the values) | hit rate 0.6% among 320,000 | AID 2629; in the data active = inhibition mostly above about 10%, no sharp cut-off; inactive = mostly below about 6.7%
A3A conf: confirmation of human APOBEC3A DNA deaminase inhibitors; shares compounds with APOBEC3A inh; recombinant A3A, ssDNA deaminase UDG fluorescence assay; inhibition, % at 20 µM; hit rate 63% among 1,400; AID 493151;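 active = inhibition reaching a set limit, 80% of the first screen's cutoff, at 20 µM in any replicate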;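 note: plate controls were DMSO wells with A3A for no effect and wells lacking A3A enzyme for full effect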
UDG ctr A3A: UDG inhibition in APOBEC3A counter-screen | 1,000 tested, under 10 active | shares compounds with APOBEC3A inh | UDG counterscreen, FAM/TAMRA uracil oligo fluorescence | inhibition, % at 20 µM; call rule not given here
* marks the source's active call; other numbers are inactive results; ? = inconclusive; . = not tested or not shown.

SMILES	A3G deaminase	APOBEC3A inh	HDAC3 inhib	LANA-H2B inh	A3A conf	UDG ctr A3A
COc1cccc(C(=O)N/N=C/c2ccc(Oc3ccc([N+](=O)[O-])cn3)c(OC)c2)c1	19	59*	4	3	62*	-2
C=CCN=C1N[C@@H](c2ccccc2)C(C(=O)OC)=C(C)N1CCOC	6	51*	8	1	71*	-4
Cc1cccc(C(=O)OCC(=O)NCCNC(=O)COC(=O)c2cccc(C)c2C)c1C	6	40*	-1	0	17	.
CC(C)[C@H](NC(=O)Cc1ccccc1)C(=O)OCc1cc(=O)n2c(n1)sc1ccccc12	8	43*	-2	-6	30	.
CC(=O)N1CCN(c2ccc(S(=O)(=O)N3CCCCC3)cn2)CC1	-14	-1	-5	-2	.	.
Cn1c(=O)c2c(ncn2CC(=O)NC[C@H]2O[C@@H](n3cnc4c(N)ncnc43)[C@H](O)[C@@H]2O)n(C)c1=O	7	4	.	.	.	.
CCCCn1c2c(c(=N)c3ccccc31)CCC2	23	88*	4	-3	41*	2
O=C(Oc1ccc2c(c1)OCO2)c1cc2c(s1)CCC2	29	62*	0	0	79*	.
C=CC[C@@H](CC(=O)N[C@H](CO)Cc1ccccc1)C(=O)N[C@@H](COC(=O)[C@H](CC=C)CC(=O)OC(C)(C)C)Cc1ccccc1	-4	3	19	0	.	.
C[n+]1cccc(C(=O)Nc2ccccc2)c1	18	70*	4	6	57*	-2
CCN(CC)C(=S)SCC(=O)c1ccccc1	1	2	3	2	.	.
O=C(OCc1nc2ccsc2c(=O)[nH]1)c1ccccc1	-11	56*	-3	-4	-2	-2
CCOC(=O)C1CCN(C(=O)C(C)Sc2nnc3ccccn23)CC1 (stereo not given)	-1	60*	1	7	7	3
COc1ccc(N(CC(=O)NCC(C)C)S(=O)(=O)c2ccccc2)cc1	9	41*	-1	0	10	.
COCC(=O)/C=C1\Sc2ccccc2N1C	-8	-3	-2	-22	.	.
COc1ccccc1NC(=O)COC(=O)c1[nH]c(=O)[nH]c(=O)c1N	-6	-3	0	2	.	.
O=C(NC12CC3CC(CC(C3)C1)C2)OCCNC1CCCCC1	-6	-3	3	-2	.	.
COc1ccccc1N1CSC2=C(C#N)C(c3ccc(SC)cc3)CC(=O)N2C1 (stereo not given)	38	22	?	1	.	.
CCCCN1/C(=C/c2cccc[n+]2C)Sc2cc(NC(C)=O)ccc21	32	80	4	-25	.	.
COc1ccc(-c2ccc(CCC(=O)O)n2CC2CCCO2)cc1 (stereo not given)	-5	-2	-3	6	.	.
Cc1c2cccn2cc[n+]1C	21	42*	-6	-4	78*	1
COCC[N+]1(C)CCCCC1	34	101	9	-4	.	.
CS(=O)(=O)Nc1ccccc1Oc1ccccc1	-2	0	6	3	.	.
COc1ccccc1NC(=O)COC(=O)Cn1cnc2c1c(=O)n(C)c(=O)n2C	5	5	-9	0	.	.
O=C(CSc1ncccn1)N1CCN(C(c2ccccc2)c2ccccc2)CC1	8	47*	1	1	70*	-2
O=C(NNS(=O)(=O)c1ccccc1)Nc1ccc(F)cc1	-3	1	4	3	.	.
O=C(C[C@@H]1C/C=C\C[C@H](Cc2ccc(F)cc2)C(=O)OC[C@H]2CCCN2C1=O)NCCO	-6	-5	.	.	.	.
CCC1CCCCN1C(=O)COc1ccccc1NC(C)=O (stereo not given)	11	41*	-3	-3	3	.
O=C(CSc1nnc(-c2ccccc2O)o1)N1CCOCC1	-10	-2	.	.	.	.
